IDE exosite FP = exo-site inhibitors of human insulin-degrading enzyme | P14735 | purified IDE, FL-6b probe fluorescence polarization; stronger effect = lower value | z-score at 20 µM | 17,000 compounds, 6.3% hits | AID 1259349;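 active means z-score of -3 or lower, meaning strong loss of probe binding signal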;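 further: His-tagged human IDE residues 42-1019 made in E. coli with 30 nM FL-6b probe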
* hit, by the source's call; ! = not confirmed by another sample. The entries come from a sample that favours hits as a whole.

For COc1cccc(-c2ccc([C@H]3[C@@H](CO)N4CCCCN(S(=O)(=O)c5cn(C)cn5)C[C@@H]34)cc2)c1 the results were IDE exosite FP 0.93.
O=C(Cc1ccncc1)N1C[C@@H]2N[C@H](C1)C2c1ccc(/C=C/c2ccccc2)cc1 (stereo partly specified) was read as IDE exosite FP -4.6*!.
N#C[C@H]1[C@@H](c2ccccc2-c2ccccc2F)[C@@H](CO)N1C(=O)C1CC1 was read as IDE exosite FP 1.7.
For COc1cccc(C#Cc2ccc([C@H]3[C@@H](CO)N4C(=O)CN(C(=O)C5CC5)C[C@@H]34)cc2)c1 the results were IDE exosite FP -4.9*.
Screening O=C(CN1CCOCC1)N1CC(=O)N2[C@@H](CO)[C@H](c3ccc(/C=C/c4ccccc4)cc3)[C@@H]2C1 returned IDE exosite FP -8.2*.
`O=C(NC[C@@H]1[C@H](c2ccccc2)[C@@H](CO)N1C(=O)Cc1cccnc1)C1CC1` gave IDE exosite FP 3.1.
COCC(=O)N1C[C@@H](C)[C@@H](OC)CN(C)C(=O)c2ccc(NC(=O)Nc3cccc(F)c3)cc2OC[C@@H]1C was read as IDE exosite FP 1.1.
`Cc1cccc(-c2ccc([C@@H]3[C@@H](CO)N4CCCCN(C(=O)NC(C)C)C[C@H]34)cc2)c1` gave IDE exosite FP -7.2*.
For O=C(CN1CCOCC1)N1CCCCN2[C@@H](CO)[C@H](c3ccc(C#Cc4ccccc4)cc3)[C@@H]2C1 the results were IDE exosite FP -7.1*.
For Cc1cccc(-c2ccc(C3[C@@H]4CN(Cc5ccccc5)C[C@H]3N4)cc2)c1 (stereo partly specified) the results were IDE exosite FP -5.1*.
Screening CCCNC(=O)N1C[C@@H]2N[C@H](C1)C2c1ccc(-c2cccc(F)c2)cc1 (stereo partly specified) returned IDE exosite FP -0.44.
For Cc1cccc(-c2ccc(C3[C@@H]4CN(C(=O)Nc5ccccc5)C[C@H]3N4)cc2)c1 (stereo partly specified) the results were IDE exosite FP -4.3*.
C/C=C/c1ccc([C@H]2[C@@H](CO)N(S(C)(=O)=O)[C@@H]2CN(CC)C(C)=O)cc1 was read as IDE exosite FP 0.53.
For CCCNC(=O)N1CC(=O)N2[C@H](C1)[C@@H](c1ccc(-c3ccc(C)cc3)cc1)[C@@H]2CO the results were IDE exosite FP -2.4.
For COCC#Cc1ccc([C@H]2[C@@H](CO)N3C(=O)CN(C(=O)c4ccncc4)C[C@@H]23)cc1 the results were IDE exosite FP 0.64.
COc1ccc(C#Cc2ccc([C@H]3[C@H]4CN(C(=O)Nc5ccccc5F)CCCCN4[C@H]3CO)cc2)cc1 was read as IDE exosite FP 3.
`COCC(=O)N1CCCCN2[C@H](CO)[C@@H](c3ccc(C#Cc4ccccc4)cc3)[C@@H]2C1` gave IDE exosite FP -8.5*.
For COc1cccc(C#Cc2ccc([C@H]3[C@H]4CN(C(=O)Cc5ccccc5)CC(=O)N4[C@H]3CO)cc2)c1 the results were IDE exosite FP -1.8.
`COc1ccc(-c2ccc([C@H]3[C@@H](CO)N4CCCCN(C(=O)c5ccc(F)cc5)C[C@@H]34)cc2)cc1` gave IDE exosite FP 2.7.
`COc1ccc(-c2ccc([C@@H]3[C@H]4CN(C(=O)C5CCCC5)CC(=O)N4[C@H]3CO)cc2)cc1` gave IDE exosite FP -1.1.
Screening COc1ccccc1C#Cc1ccc([C@H]2[C@@H](C#N)N(C(=O)C3CCC3)[C@@H]2CO)cc1 returned IDE exosite FP -7.8*.
For O=C(c1cccc(F)c1)N1CC(=O)N2[C@@H](CO)[C@H](c3ccc(C#Cc4ccc(F)cc4)cc3)[C@@H]2C1 the results were IDE exosite FP 3.4.
COc1ccccc1-c1ccc([C@H]2[C@@H](CO)N(C(=O)NC3CCCCC3)[C@H]2C#N)cc1 was read as IDE exosite FP -6.9*.
C[C@@H]1CN([C@@H](C)CO)C(=O)c2cc(NC(=O)C3CC3)ccc2O[C@@H]1CN(C)S(=O)(=O)c1ccccc1 was read as IDE exosite FP 0.11.
`C[C@@H]1CCCCO[C@@H](CN(C)S(=O)(=O)c2cn(C)cn2)[C@H](C)CN([C@H](C)CO)C(=O)c2cc(N(C)C)ccc2O1` gave IDE exosite FP 1.5.
Screening CO[C@@H]1CN(C)C(=O)c2cc(NC(=O)NC(C)C)ccc2OC[C@@H](C)N(C(=O)CN(C)C)C[C@H]1C returned IDE exosite FP 0.95.
For CCC(=O)NC[C@H]1[C@H](c2ccc(C3=CCCC3)cc2)[C@H](CO)N1C(=O)C1CC1 the results were IDE exosite FP 2.4.
CC(C)CC#Cc1ccc([C@@H]2[C@@H](CO)N3C(=O)CN(C(=O)NC(C)C)C[C@@H]23)cc1 was read as IDE exosite FP 4.9.
O=C1CN(S(=O)(=O)Cc2ccccc2)C[C@H]2[C@@H](c3ccc(C#Cc4cccnc4)cc3)[C@H](CO)N12 was read as IDE exosite FP 0.3.
For CCc1csc(N2[C@H](C#N)[C@H](c3ccc(C4=CCCC4)cc3)[C@H]2CO)n1 the results were IDE exosite FP 0.018.
Screening CCCC#Cc1ccc([C@@H]2[C@H](CO)N3C(=O)CN(C(=O)c4ccncc4)C[C@@H]23)cc1 returned IDE exosite FP 4.1.
For O=C(c1ccc2c(c1)OCO2)N1CC(=O)N2[C@H](C1)[C@H](c1ccc(-c3ccccc3)cc1)[C@@H]2CO the results were IDE exosite FP 3.5.
O=C(C[C@H]1CC[C@@H](NS(=O)(=O)c2ccccc2F)[C@@H](CO)O1)NCCCN1CCOCC1 was read as IDE exosite FP 0.82.
CN(C)CC(=O)N1[C@H](C#N)[C@@H](c2ccc(-c3ccccc3F)cc2)[C@@H]1CO was read as IDE exosite FP -2.6.
`COc1cccc(-c2ccc([C@@H]3[C@@H](CO)N4C(=O)CN(C(=O)c5cccnc5)C[C@H]34)cc2)c1` gave IDE exosite FP -1.3.
Screening COc1ccccc1-c1ccc([C@@H]2[C@H](CO)N(CC3CC3)C23CN(S(C)(=O)=O)C3)cc1 returned IDE exosite FP 0.73.
Screening COc1ccc(C#Cc2ccc([C@H]3[C@@H](CO)N4C(=O)CN(C(=O)c5ccccc5)C[C@@H]34)cc2)cc1 returned IDE exosite FP 1.8.
`N#C[C@@H]1[C@@H](c2ccc(C#Cc3ccccc3F)cc2)[C@H](CO)N1C(=O)C1CCC1` gave IDE exosite FP 1.
`OC[C@H]1[C@H](c2ccc(-c3ccccc3)cc2)[C@H]2CN(Cc3ccccn3)CCCCN21` gave IDE exosite FP -1.8.
For C[C@@H]1CN([C@@H](C)CO)C(=O)c2cc(N(C)C)ccc2O[C@@H]1CN(C)Cc1ccc(Oc2ccccc2)cc1 the results were IDE exosite FP -1.4.
Screening CCCNC(=O)N1[C@H](CO)[C@H](c2ccccc2)[C@@H]1CNC(=O)C1CCCCC1 returned IDE exosite FP 2.3.
O=C(c1ccncc1)N1CC(=O)N2[C@H](C1)[C@H](c1ccc(-c3cccnc3)cc1)[C@@H]2CO was read as IDE exosite FP 0.98.
O=C(NC1CCCC1)N1CCCCN2[C@H](CO)[C@H](c3ccc(-c4cncnc4)cc3)[C@@H]2C1 was read as IDE exosite FP 3.7.
CN(C)CC(=O)N1[C@@H](C#N)[C@H](c2ccc(-c3ccccc3F)cc2)[C@@H]1CO was read as IDE exosite FP -4.5*.
